Drawing on ChEMBL document CHEMBL2218924, “A broad activity screen in support of a chemogenomic map for kinase signalling research and drug discovery” (Biochem J, 2013), this text covers residual activity for six molecules.

The structures appear in SMILES notation.

Assay [1] concerns the target T1, Serine/threonine-protein kinase BRSK1 (Homo sapiens) (UniProt Q8TDC3).
T1 sequence (whole entry): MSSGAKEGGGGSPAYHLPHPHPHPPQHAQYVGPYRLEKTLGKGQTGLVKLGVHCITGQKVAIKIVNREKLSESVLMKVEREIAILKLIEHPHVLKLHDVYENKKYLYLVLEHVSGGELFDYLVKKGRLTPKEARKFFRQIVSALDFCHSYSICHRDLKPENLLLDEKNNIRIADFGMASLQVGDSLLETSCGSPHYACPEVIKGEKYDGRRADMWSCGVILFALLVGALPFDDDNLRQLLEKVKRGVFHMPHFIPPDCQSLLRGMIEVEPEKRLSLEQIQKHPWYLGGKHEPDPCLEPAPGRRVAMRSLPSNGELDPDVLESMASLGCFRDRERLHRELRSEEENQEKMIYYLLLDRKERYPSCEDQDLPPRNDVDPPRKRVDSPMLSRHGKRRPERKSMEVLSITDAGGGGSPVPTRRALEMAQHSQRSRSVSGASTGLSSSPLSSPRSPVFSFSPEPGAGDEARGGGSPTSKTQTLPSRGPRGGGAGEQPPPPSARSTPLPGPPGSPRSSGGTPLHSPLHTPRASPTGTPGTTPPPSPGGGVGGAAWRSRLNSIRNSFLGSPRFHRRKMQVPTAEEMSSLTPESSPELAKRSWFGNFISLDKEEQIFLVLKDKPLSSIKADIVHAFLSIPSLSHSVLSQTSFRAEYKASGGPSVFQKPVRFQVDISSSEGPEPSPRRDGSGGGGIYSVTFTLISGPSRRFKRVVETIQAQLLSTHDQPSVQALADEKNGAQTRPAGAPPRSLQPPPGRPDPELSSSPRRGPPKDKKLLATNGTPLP
The following applies: at 1 µM.

Assay [2] deals with T1, Serine/threonine-protein kinase BRSK1 (Homo sapiens). The following applies: at 10 µM.
For assay [3], the target named is T2, Serine/threonine-protein kinase BRSK2 (Homo sapiens) (UniProt Q8IWQ3).
T2 sequence (whole entry): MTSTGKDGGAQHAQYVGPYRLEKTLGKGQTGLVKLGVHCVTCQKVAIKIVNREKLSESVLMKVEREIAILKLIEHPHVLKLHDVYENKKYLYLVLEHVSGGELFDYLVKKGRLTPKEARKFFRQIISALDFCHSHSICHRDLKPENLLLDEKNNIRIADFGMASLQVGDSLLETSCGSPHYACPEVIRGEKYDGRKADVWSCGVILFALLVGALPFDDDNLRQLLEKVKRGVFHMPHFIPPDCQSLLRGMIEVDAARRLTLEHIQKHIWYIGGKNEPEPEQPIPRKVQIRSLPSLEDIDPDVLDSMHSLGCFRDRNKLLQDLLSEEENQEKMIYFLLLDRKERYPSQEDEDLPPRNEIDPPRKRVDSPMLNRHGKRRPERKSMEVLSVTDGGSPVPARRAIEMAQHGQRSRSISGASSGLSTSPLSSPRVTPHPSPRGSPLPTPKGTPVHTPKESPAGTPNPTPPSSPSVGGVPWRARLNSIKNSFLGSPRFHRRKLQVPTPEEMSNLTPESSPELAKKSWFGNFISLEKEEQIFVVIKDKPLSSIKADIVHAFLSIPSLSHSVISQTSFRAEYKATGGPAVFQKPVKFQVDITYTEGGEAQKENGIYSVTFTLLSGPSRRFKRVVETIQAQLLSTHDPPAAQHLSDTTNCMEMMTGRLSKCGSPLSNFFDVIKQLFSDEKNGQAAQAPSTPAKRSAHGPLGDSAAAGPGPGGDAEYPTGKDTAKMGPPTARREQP
Particulars: at 1 µM.

Assay [4] concerns the target T2, Serine/threonine-protein kinase BRSK2 (Homo sapiens). Particulars: at 10 µM.
Assay [5] deals with T3, Cyclin-dependent kinase 1/cyclin B1 (Homo sapiens) (UniProt P06493+P14635). Particulars: at 1 µM.
T3 sequence (P06493 whole entry, looked up): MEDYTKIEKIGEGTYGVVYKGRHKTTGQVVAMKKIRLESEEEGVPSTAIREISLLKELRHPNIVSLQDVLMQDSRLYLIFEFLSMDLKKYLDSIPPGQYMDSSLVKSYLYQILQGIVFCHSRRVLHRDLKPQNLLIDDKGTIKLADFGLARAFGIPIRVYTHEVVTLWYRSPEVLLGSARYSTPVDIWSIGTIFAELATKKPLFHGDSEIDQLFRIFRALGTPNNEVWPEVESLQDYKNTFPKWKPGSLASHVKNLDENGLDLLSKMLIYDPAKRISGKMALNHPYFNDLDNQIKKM
T3 sequence (P14635 whole entry, looked up): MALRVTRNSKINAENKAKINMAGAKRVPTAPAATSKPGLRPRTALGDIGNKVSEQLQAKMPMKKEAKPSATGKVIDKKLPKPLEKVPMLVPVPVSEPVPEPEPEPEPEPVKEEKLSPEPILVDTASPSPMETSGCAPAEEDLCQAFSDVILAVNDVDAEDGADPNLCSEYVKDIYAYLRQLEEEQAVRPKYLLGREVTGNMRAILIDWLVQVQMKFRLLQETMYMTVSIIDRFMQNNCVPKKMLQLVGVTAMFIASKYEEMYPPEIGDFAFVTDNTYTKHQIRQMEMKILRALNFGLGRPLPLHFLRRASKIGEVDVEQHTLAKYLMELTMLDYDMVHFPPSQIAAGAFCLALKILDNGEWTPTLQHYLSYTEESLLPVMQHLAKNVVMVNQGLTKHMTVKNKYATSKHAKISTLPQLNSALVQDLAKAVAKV
Assay [6] has as its target T3, Cyclin-dependent kinase 1/cyclin B1 (Homo sapiens). Particulars: at 10 µM.
For assay [7], the target named is T4, Cyclin-dependent kinase 2/cyclin A (Homo sapiens) (UniProt P24941+P20248+P78396). Particulars: at 1 µM.
Assay [8] addresses T4, Cyclin-dependent kinase 2/cyclin A (Homo sapiens). Particulars: at 10 µM.
The target in assay [9] is T5, Cyclin-dependent kinase 2/cyclin E (Homo sapiens) (UniProt P24864+P24941+O96020). The following applies: at 1 µM.
Assay [10] deals with T5, Cyclin-dependent kinase 2/cyclin E (Homo sapiens). Particulars: at 10 µM.
Assay [11] concerns the target T6, CDK3/cyclin E (Homo sapiens) (UniProt P24864+O96020+Q00526). The following applies: at 1 µM.
For assay [12], the target named is T6, CDK3/cyclin E (Homo sapiens). The following applies: at 10 µM.
In assay [13] the target is T7, Cyclin-dependent kinase 5/CDK5 activator 1 (Homo sapiens) (UniProt Q00535+Q15078). Particulars: at 1 µM.
T7 sequence (Q00535 whole entry): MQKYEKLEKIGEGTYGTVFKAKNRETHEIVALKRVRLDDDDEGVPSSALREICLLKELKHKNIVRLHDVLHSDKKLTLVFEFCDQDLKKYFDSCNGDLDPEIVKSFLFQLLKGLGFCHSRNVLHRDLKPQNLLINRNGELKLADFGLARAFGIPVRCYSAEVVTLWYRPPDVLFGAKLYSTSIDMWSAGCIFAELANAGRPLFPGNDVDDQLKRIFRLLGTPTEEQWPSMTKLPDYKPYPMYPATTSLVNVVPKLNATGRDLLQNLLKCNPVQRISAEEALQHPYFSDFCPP
T7 sequence (Q15078 99-307 partner limits assumed): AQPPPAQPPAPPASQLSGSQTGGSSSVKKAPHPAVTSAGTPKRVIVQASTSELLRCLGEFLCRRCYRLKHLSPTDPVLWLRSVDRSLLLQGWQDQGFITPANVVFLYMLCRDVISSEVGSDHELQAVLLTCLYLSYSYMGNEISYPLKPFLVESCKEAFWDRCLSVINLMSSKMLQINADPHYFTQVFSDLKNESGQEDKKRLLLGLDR
Assay [14] concerns the target T7, Cyclin-dependent kinase 5/CDK5 activator 1 (Homo sapiens). The following applies: at 10 µM.
For assay [15] the target is unchanged. The following applies: at 1 µM. This is another data set of the same source.
The target is the same in assay [16]. Particulars: at 10 µM. This is another data set of the same source.
The target in assay [17] is T8, CDK6/cyclin D3 (Homo sapiens) (UniProt P30281+Q00534). Particulars: at 1 µM.
Assay [18] deals with T8, CDK6/cyclin D3 (Homo sapiens). Particulars: at 10 µM.
For assay [19], the target named is T9, Cyclin-dependent kinase 7/ cyclin H (Homo sapiens) (UniProt P51946+P50613). Particulars: at 1 µM.
The target of assay [20] is T9, Cyclin-dependent kinase 7/ cyclin H (Homo sapiens). Particulars: at 10 µM.

T6 sequence (O96020 whole entry, looked up): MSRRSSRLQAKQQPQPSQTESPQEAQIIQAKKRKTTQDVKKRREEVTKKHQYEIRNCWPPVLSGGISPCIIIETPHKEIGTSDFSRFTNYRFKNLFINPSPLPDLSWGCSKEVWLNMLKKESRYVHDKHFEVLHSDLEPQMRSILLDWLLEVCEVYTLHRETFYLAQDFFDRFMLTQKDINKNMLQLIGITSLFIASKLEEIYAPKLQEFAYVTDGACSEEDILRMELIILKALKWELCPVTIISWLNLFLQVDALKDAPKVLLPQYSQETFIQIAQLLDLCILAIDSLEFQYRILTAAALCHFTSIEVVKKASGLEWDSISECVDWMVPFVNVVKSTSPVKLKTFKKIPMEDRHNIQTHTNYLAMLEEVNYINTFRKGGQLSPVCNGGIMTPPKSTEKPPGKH
T6 sequence (P24864 whole entry, looked up): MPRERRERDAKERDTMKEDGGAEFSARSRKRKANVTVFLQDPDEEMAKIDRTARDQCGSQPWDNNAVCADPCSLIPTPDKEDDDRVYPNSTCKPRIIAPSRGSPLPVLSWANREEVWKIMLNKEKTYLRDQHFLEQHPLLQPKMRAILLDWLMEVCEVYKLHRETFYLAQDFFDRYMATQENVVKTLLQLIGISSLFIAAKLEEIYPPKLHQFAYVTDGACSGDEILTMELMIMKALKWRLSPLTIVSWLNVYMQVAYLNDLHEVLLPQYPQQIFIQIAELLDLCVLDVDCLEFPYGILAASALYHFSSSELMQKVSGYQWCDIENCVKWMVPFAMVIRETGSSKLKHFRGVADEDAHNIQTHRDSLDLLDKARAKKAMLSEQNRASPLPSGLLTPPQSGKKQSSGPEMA
T6 sequence (Q00526 whole entry, looked up): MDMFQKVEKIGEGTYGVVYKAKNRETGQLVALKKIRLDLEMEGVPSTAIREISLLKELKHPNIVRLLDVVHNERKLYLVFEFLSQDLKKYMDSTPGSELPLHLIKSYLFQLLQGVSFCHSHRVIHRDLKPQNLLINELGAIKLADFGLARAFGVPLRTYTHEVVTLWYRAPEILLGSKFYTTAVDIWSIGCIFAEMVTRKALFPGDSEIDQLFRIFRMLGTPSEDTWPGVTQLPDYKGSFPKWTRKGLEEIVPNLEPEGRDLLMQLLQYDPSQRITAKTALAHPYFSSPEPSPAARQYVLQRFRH

In the case of `O=[N+]([O-])c1ccc(-c2nc(-c3ccc(F)cc3)c(-c3ccncc3)[nH]2)cc1`, the residual activity in assay [1] was found to be 97%; in assay [2] it was 101%; in assay [3], 118%; in [4], 103%; in assay [5] it was 102%; in [6] it was 103%. Further, the residual activity in [7] worked out at 90%; in [8], 79%; in [9] it was 105%; in assay [10], 96%; in assay [11] it was 91%; in assay [12], 85%. In addition, the residual activity in assay [13] was 95%; in assay [14] it was 94%; in assay [15], 108%; in [16], 98%; in assay [17], 101%; in assay [18], 101%. Besides, the results for the residual activity in [19] and in assay [20] were 101% and 90%, respectively.
Regarding `Cc1ccc(S(=O)(=O)/C=C/C#N)cc1`, the residual activity was 83% in assay [1]; 99% in assay [2]; 113% in assay [3]; 77% in [4]; 106% in assay [5]; 102% in assay [6]. The residual activity was 124% in assay [7]; 91% in assay [8]; 91% in [9]; 105% in assay [10]; 93% in [11]; 96% in assay [12]. Also, the residual activity was determined as 102% in assay [13]; 101% in assay [14]; 100% in assay [15]; 80% in assay [16]; 95% in assay [17]; 93% in assay [18]. Moreover, the residual activity in assay [19] came out at 101%; in assay [20], 90%.
As for `O=Nc1c(-c2c(O)[nH]c3ccccc23)[nH]c2ccccc12`, the residual activity in [1] amounted to 13%; in [2] it was 12%; in assay [3], 10%; in [4], 5%; in assay [5], 35%; in assay [6] it was 19%. Further, the residual activity in assay [7] was 19%; in assay [8], 5%; in assay [9], 6%; in assay [10] it was -1%; in assay [11] it was 5%; in [12], 0%. Moreover, the residual activity in assay [13] is 3%; in [14], 2%; in assay [15] it was 5%; in assay [16] it was 1%; in assay [17], 16%; in assay [18], 5%. Also, the residual activity in assay [19] worked out at 42%; in assay [20], 16%.
Consider `O=C1NC(=O)/C(=C/c2ccc3c(c2)OC(F)(F)O3)S1`, for which the residual activity in assay [1] is 86%; in [2], 71%; in assay [3], 76%; in assay [4], 62%; in [5], 101%; in assay [6], 104%. Further, the residual activity in [7] was 140%; in assay [8] it was 96%; in assay [9] it was 102%; in [10], 113%; in assay [11] it was 104%; in assay [12] it was 89%. Moreover, the residual activity in assay [13] came out at 102%; in assay [14], 91%; in [15] it was 101%; in [16] it was 94%; in [17] it was 98%; in [18], 90%. For the same molecule, the values for the residual activity in [19] and in [20] were 88% and 86%, respectively.
Take `CC(C)n1cnc2/c(=N/c3cccc(Cl)c3)nc(NCCO)[nH]c21`: the residual activity in assay [1] turned out to be 89%; in [2] it was 89%; in assay [3], 118%; in [4] it was 104%; in [5], 58%; in assay [6], 13%. Also, the residual activity stood at 24% in [7]; 5% in assay [8]; 25% in assay [9]; 2% in assay [10]; 44% in [11]; 8% in [12]. For the same molecule, the residual activity in assay [13] amounted to 3%; in assay [14], 0%; in assay [15], 8%; in assay [16], 1%; in assay [17], 92%; in assay [18], 58%. Moreover, the residual activity in assay [19] turned out to be 45%; in assay [20], 7%.
As for `Cc1cc(Nc2nc(-c3ccccc3)nc3ccccc23)n[nH]1`, the residual activity is 57% in assay [1]; 12% in assay [2]; 59% in assay [3]; 7% in assay [4]; 97% in assay [5]; 68% in assay [6]. The residual activity in assay [7] stood at 67%; in [8], 25%; in assay [9], 70%; in assay [10], 15%; in assay [11], 63%; in assay [12], 19%. Moreover, the residual activity in [13] stood at 69%; in assay [14], 32%; in assay [15] it was 71%; in assay [16], 31%; in [17], 53%; in assay [18], 9%. Further, the residual activity in assay [19] came to 19%; in assay [20], 1%.
